Several values for one entry are separate records, joined by “and”; a condition that tells them apart may be missing. Equal entries are not always repeated. This is part of a sample that, as a whole, favours compounds with a hit. Of some 83,000 tested, about 20% had one in any assay.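 Testing used 96-well plates and a 48-hour single-concentration exposure. Example: -40 means 40% of the starting cells died.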 A number with no mark means an inactive call. Activity calls are given as the source filed them. The calls were made as follows: active = growth percent below 10; inactive = the rest.
Legend:
Assay in all cases: NCI-60 one-dose screen, 48 h (100 = growth as untreated, 0 = no growth, -100 = all killed)
Settings in all cases: 10 µM unless noted
[1] = tested on: SR leukemia
[2] = tested on: RPMI-8226 leukemia
[3] = tested on: OVCAR-8 ovarian
[4] = tested on: OVCAR-5 ovarian
[5] = tested on: OVCAR-4 ovarian
[6] = tested on: SK-OV-3 ovarian
[7] = tested on: IGROV1 ovarian
[8] = tested on: OVCAR-3 ovarian
[9] = tested on: HS 578T breast
[10] = tested on: NCI/ADR-RES ovarian
[11] = tested on: T-47D breast
[12] = tested on: BT-549 breast
[13] = tested on: MDA-MB-435 melanoma
[14] = tested on: SW-620 colon
[15] = tested on: MCF7 breast
[16] = tested on: HCT-116 colon
[17] = tested on: HCC-2998 colon
[18] = tested on: KM12 colon

Compound | growth [1] | growth [2] | growth [3] | growth [4] | growth [5] | growth [6] | growth [7] | growth [8] | growth [9] | growth [10] | growth [11] | growth [12] | growth [13] | growth [14] | growth [15] | growth [16] | growth [17] | growth [18]
Cc1nc2c(=O)[nH]c(=S)[nH]c2[nH]c1=O | 112% | 104% and 105% | 103% | 109% and 102% | 113% | 112% and 107% | 107% and 113% | 118% and 111% | 102% | 106% and 103% | 112% and 102% | 118% and 105% | 107% and 102% | 105% and 101% | 101% and 99.9% | 108% and 105% | 102% and 106% | 109%
CCCCC/C(C)=N\NC(N)=S | 86.9% | 70.9% | 65.3% | 103% | 67.8% | 98.9% | 89.7% | 43.4% | 87.6% | 48.8% | 33.6% | 96.7% | 84.4% | 67.5% | 19.6% | 11.7% | 97.8% | 93.5%
Cc1cc(=NO)cc(C)n1O | 72.5% | 103% | 111% | 117% | 106% | 104% | 114% | 104% | 103% | 114% | 94.4% | 82.8% | 106% | 100% | 87.6% | 97.3% | 120% | 110%
COC(=O)c1cc(C(=O)OC)cc([N+](=O)[O-])c1 | 74.7% | 93.8% | 93.5% | 106% | 106% | 98.5% | 118% | 120% | 103% | 115% | 111% | 91.6% | 115% | 102% | 98% |  | 99.2% | 112%
COc1ccc(COC=O)cc1 | 93.5% | 103% | 97.8% | 101% | 107% | 98.6% | 107% | 109% | 104% | 102% | 91.2% | 110% | 113% | 108% | 99.3% | 99.1% | 94.3% | 103%
O=C(NC(CSSCC(NC(=O)OCc1ccccc1)C(=O)O)C(=O)O)OCc1ccccc1 (configuration not stated) | 67.8% and 77.7% | 64.7% and 95.7% | 79.5% and 103% | 90.9% and 99.3% | 68.3% and 104% | 107% and 83.5% | 73.1% and 106% | 97.7% and 105% | 99.9% and 104% | 97.2% and 101% | 79.1% and 82.4% | 109% and 81.3% | 96% and 100% | 94.3% and 106% | 94.3% and 93.2% | 98.4% and 74.7% | 110% and 96.2% | 95.4% and 106%
N#Cc1c(N)nc2c(c(-c3ccc(Cl)cc3)nn2-c2ccccc2)c1C#N | 104% [100 µM] | 108% [100 µM] | 99.8% [100 µM] | 123% [100 µM] | 111% [100 µM] | 94.8% [100 µM] | 99.2% [100 µM] | 122% [100 µM] | 83.9% [100 µM] | 101% [100 µM] | 97.4% [100 µM] | 94.2% [100 µM] | 104% [100 µM] | 107% [100 µM] | 97.1% [100 µM] | 94.7% [100 µM] | 111% [100 µM] | 103% [100 µM]
CCNC1=CC(=O)c2ncccc2C1=O | 50.9% | 66.4% | 51.9% | -53.7% (active) | 47.1% | 73.5% | 63.2% | 1.49% (active) | -15.9% (active) | 56% | 86.1% | -27.8% (active) | -91.7% (active) | 13.8% | -13.2% (active) | 2.73% (active) | 29.8% | 48.2%
C/C=C(/C(=O)NC(N)=O)C(C)C | 88.7% | 113% | 96.2% | 116% | 119% | 99.4% | 114% | 104% | 107% | 107% | 99.1% | 106% | 107% | 94.5% | 94% |  | 115% | 90.8%
Cc1cnc(N)s1 | 101% | 95.9% | 92.8% | 90.7% | 103% | 89.7% | 103% | 105% | 89.4% | 101% | 90.2% | 100% | 104% | 103% | 95.4% | 95.8% | 92% | 103%
O=C1c2ccccc2CN1c1ccccc1 | 84.5% | 107% | 104% | 98% | 99.3% | 105% | 123% | 108% | 115% | 105% | 95.8% | 96.6% | 97.9% | 105% | 106% | 91.7% | 128% | 101%
O=C(O)C#Cc1ccc(Cl)cc1 | 100% | 106% | 97.6% | 102% | 97.5% | 92.5% | 98.3% | 110% | 93.6% | 108% | 90.7% | 99.9% | 106% | 96.8% | 98.8% |  | 108% | 104%
COc1ccc(/C=C/C(=O)O)cc1OC | 110% and 106% | 102% and 106% | 108% and 103% | 106% and 109% | 105% and 113% | 103% and 107% | 104% and 115% | 108% and 104% | 103% and 102% | 108% and 105% | 107% and 106% | 107% and 111% | 109% and 112% | 103% and 102% | 97.9% and 102% | 99.5% and 105% | 119% and 102% | 109%
CCOC(=N)c1ccc(C(=N)OCC)cc1 | 91.7% | 109% | 105% | 105% | 106% | 93.2% | 111% | 124% | 96.8% | 104% | 84% | 98.2% | 114% | 119% | 92.3% | 96% | 109% | 105%
CC(CN(C)C)CN1c2ccccc2Sc2ccccc21 (configuration not stated) | 79.1% and 96.2% and 45.7% | 74.9% | 95.7% and 109% and 101% | 88.9% and 79.7% | 88.1% and 102% and 84% | 97.2% and 95.8% and 101% | 73.5% and 92% | 114% and 98.6% and 90.7% | 77.5% and 91.1% and 67.1% | 79.2% and 85.1% and 81.4% | 79.4% and 88.3% | 79% and 91.8% and 80.2% | 76.3% and 85% and 75.7% | 86.9% and 83.8% and 88.8% | 88.2% and 94.2% and 82.2% | 59.3% and 63.9% and 94.9% | 78.4% and 97.8% and 83.4% | 95.4% and 104% and 89.5%

From PubChem BioAssay (NCI)
